{"source": "PubChem BioAssay (EPA / NIEHS)", "note": "Where “and” joins values, the source holds several entries; their conditions need not be identical. Identical values can stand only once. Records with an inconclusive call do not appear. A structure can be active in one record and inactive in another. Calls of active or inactive are those of the source. How the source made its calls: active means hit-call score of the fitted dose curve at least 0.9, where 1 is the maximum; inconclusive means response in the unintended direction; inactive means score below 0.9."}
{"target": "zebrafish Estrogen Receptor (ER1), esr1 (gene 259252) (UniProt P57717)", "sequence (P57717 whole entry, looked up)": "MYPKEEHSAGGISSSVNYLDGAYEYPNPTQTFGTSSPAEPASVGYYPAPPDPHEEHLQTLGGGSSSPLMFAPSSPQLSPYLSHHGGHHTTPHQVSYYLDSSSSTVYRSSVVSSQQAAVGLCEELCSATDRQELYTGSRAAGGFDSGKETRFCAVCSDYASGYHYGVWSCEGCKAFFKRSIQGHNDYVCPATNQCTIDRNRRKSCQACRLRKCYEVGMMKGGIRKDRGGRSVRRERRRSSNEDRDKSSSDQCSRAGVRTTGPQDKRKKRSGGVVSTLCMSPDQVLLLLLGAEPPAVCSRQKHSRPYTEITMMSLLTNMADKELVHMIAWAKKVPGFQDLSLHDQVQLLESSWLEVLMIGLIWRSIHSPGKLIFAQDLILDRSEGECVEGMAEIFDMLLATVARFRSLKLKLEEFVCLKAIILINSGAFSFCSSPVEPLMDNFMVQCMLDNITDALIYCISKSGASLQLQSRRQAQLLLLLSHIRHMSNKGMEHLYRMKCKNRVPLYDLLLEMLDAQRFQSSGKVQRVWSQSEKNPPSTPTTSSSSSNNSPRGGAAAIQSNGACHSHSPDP", "assay": "ATG_zfER1_XSP2: Attagene TRANS-FACTORIAL Multi-Species (XSP2) HepG2 Assay for zebrafish Estrogen Receptor (ER1) (AID 2283816)", "protocol": "ATG_XSP2_multi-species_TRANS is a cell-based, multiplexed assay created by modifying the existing Attagene TRANS-FACTORIAL system to include a panel of nuclear receptors from some or all the following species: human (Homo sapiens), mouse (Mus musculus), frog (Xenopus laevis), zebrafish (Danio rerio), chicken (Gallus gallus), and turtle (Chrysemys picta). The ECOTOX-FACTORIAL format uses HepG2, a human liver cell line, with measurements taken at 24 hours after chemical dosing in a 24-well plate. Xsp2 included 3 nM 6-alpha-fluorotestosterone and 1.5 nM norgestrel to stimulate the androgen receptor.ATG_zfER1_XSP2 is one of 29 assay components measured or calculated from the ATG_XSP2_multi-species_TRANS assay. It is designed to make measurements of mRNA induction, a form of inducible reporter, as detected with fluorescence intensity signals by Reverse transcription polymerase chain reaction (RT-PCR) and Capillary electrophoresis technology.The assay endpoint ATG_zfER1_XSP2 was analyzed in the positive analysis fitting direction relative to DMSO as the negative control and baseline of activity. Using a type of inducible reporter, measures of mRNA for gain-of-signal activity can be used to understand the reporter gene at the transcription factor-level as they relate to the gene ER. Furthermore, this assay endpoint can be referred to as a primary readout, because this assay has produced multiple assay endpoints where this one serves a reporter gene function. To generalize the intended target to other relatable targets, this assay endpoint is annotated to the nuclear receptor intended target family, where the subfamily is steroidal.\nHuman liver HepG2 cells are transiently transfected with multiple reporter transcription units (MRTUs) in 6-well plates using FuGene 6 reagent (Roche; 3 ml FuGene/1 mg DNA). The MRTU constructs are regulated by a cis-regulating element (promoter). […] A major difference between the CIS and TRANS system is that in CIS activities of endogenous TFs are measured, whereas the TRANS assay evaluates changes in activities of exogenous, chimeric NR-Gal4 proteins. […] At the end of 24 hour incubation, total RNA was isolated using TriZol reagent (Invitrogen). The isolated RNA is then reverse-transcribed using oligo(dT) primer and Mo-MLV reverse transcriptase (Invitrogen) with DNAse I (Ambion) treatment for 30 min. The one-tenth of the produced cDNA was amplified by PCR using Taq DNA polymerase (Invitrogen) and two reporter sequence-specific primers. The PCR products were fluorescently labeled by primer extension with 6-arboxyfluorescein (6-FAM) 5'-labeled reporter sequence-specific primer (2 min at 95 C, 20 s at 68 C and 10 min at 72 C) and these products were digested with 5U of HpaI (New England Biolabs) for 2h at 37 C. The fragments were purified using Qiaquick PCR columns (Qiagen), analyzed on an ABI 3130xL genetic analyzer (Applied Biosystems) with peak positions identified by using a set of X-rhodamine (ROX)-labeled MapMarker1000 molecular weight standards (BioVentures). The raw capillary electrophoresis data was processed using Attagraph software (Attagene)."}
{"smiles": "O=C1C2(Cl)C3(Cl)C4(Cl)C(Cl)(Cl)C5(Cl)C3(Cl)C1(Cl)C5(Cl)C24Cl", "note": "(centres undefined)", "outcome": "inactive"}
{"smiles": "C[C@]12CCC(=O)C[C@@H]1CC[C@@H]1[C@@H]2CC[C@]2(C)[C@@H](O)CC[C@@H]12", "outcome": "inactive"}
{"smiles": "C[C@]12CC[C@H](O)CC1=CC[C@@H]1[C@@H]2CC[C@]2(C)C(=O)CC[C@@H]12", "AC50": "13.9 µM (active) and 7.49 µM (active)"}
{"smiles": "CC1(C)CCC(Cc2ccc(Cl)cc2)C1(O)Cn1cncn1", "note": "(centres undefined)", "outcome": "inactive"}
{"smiles": "CC(C)(C)c1cc(O)ccc1O", "outcome": "inactive"}
{"smiles": "O=S(=O)(c1ccc(Cl)cc1)c1ccc(Cl)cc1", "AC50": "26.6 µM (active) and 37.7 µM (active)"}
{"smiles": "Clc1ccc(C2(Cn3cncn3)CC(Br)CO2)c(Cl)c1", "note": "(centres undefined)", "outcome": "inactive"}
{"smiles": "CC(C)C1CCC(Cc2ccc(Cl)cc2)C1(O)Cn1cncn1", "note": "(centres undefined)", "outcome": "inactive"}
{"smiles": "Oc1c(I)cc(I)cc1I", "outcome": "inactive"}
{"smiles": "C[C@H]1CCCC(=O)CCC/C=C/c2cc(O)cc(O)c2C(=O)O1", "AC50": "9.96 nM (active)", "outcome": "inactive"}
{"smiles": "CC12CC1(C)C(=O)N(c1cc(Cl)cc(Cl)c1)C2=O", "note": "(centres undefined)", "outcome": "inactive"}
{"smiles": "CC(=O)C=C(C)C", "outcome": "inactive"}
{"smiles": "Oc1ccc(-c2ccccc2)cc1", "AC50": "4.42 µM (active) and 8.23 µM (active)"}
